Growth inhibition data for eight compounds are collected here from PubChem BioAssay (NCI).

This test can be described thus: NCI Yeast Anticancer Drug Screen. Data for the sgs1 strain (AID 173).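 Also: 0% = growth of vehicle-only control cultures.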 Conditions: S. cerevisiae sgs1 mutant, hits give high values. On the procedure: Growth inhibition of yeast strains with defined genetic alterations is measured as a screen for potential anti-cancer activity. Selected strains with alterations in DNA damage repair or cell cycle control were exposed to compounds and growth inhibition was measured relative to vehicle treated controls. The strain used in this assay is sgs1

Each structure is given as a SMILES string. This is part of a sample that, as a whole, favours compounds with a hit. Of some 79,000 tested, about 15% had one in any assay. A number with no mark means an inactive call. The source made the active and inactive calls. Rule as the data show it: active = growth inhibition above about 70%; inactive = the rest.

Take `CC1C=CN(N(C)C)C2=C1C(=O)c1cnccc1C2=O` (stereo not given): the growth inhibition is, setting by setting: (at 1.2 µM) 41%; (at 3.7 µM) 46%; (at 11.0 µM) 65%; (at 33.0 µM) 93% (active); (at 100.0 µM) 96% (active).
Consider `Nc1nc(Nc2ccccc2)nc(Nc2ccccc2)n1`, for which the growth inhibition is -10% (at 1.2 µM); -3% (at 3.7 µM); 6% (at 11.0 µM); 57% (at 33.0 µM); 97% (active) (at 100.0 µM).
On the same counts, the results for `O=[N+]([O-])c1cccc2nc3ccccc3c(NCCC[N+]3([O-])CCOCC3)c12` are 63%, 79% (active), 85% (active), 89% (active) and 93% (active).
Take `NNc1nnc(-c2ccccc2)nc1Cc1ccccc1`: the growth inhibition (at 1.2 µM) was -15%; the growth inhibition (at 3.7 µM) was -15%; the growth inhibition (at 11.0 µM) was -6%; the growth inhibition (at 33.0 µM) was 91% (active); the growth inhibition (at 100.0 µM) was 94% (active).
With `CN(C)N1C(=O)SCC(c2ccccc2)(c2ccccc2)C1=O`, the growth inhibition (at 1.2 µM) was -1%; the growth inhibition (at 3.7 µM) is 1%; the growth inhibition (at 11.0 µM) is 4%; the growth inhibition (at 33.0 µM) was 20%; the growth inhibition (at 100.0 µM) is 34%.
In the same order, the values of `COc1cc(NCCCCCNC(C)C)c2ncccc2c1Cl` are -1%, -2%, 3%, 13% and 23%.
With `O=C(Cc1ccccc1)c1ccc(O)cc1`, the growth inhibition was -15% (at 1.2 µM); -39% (at 3.7 µM); -5% (at 11.0 µM); 59% (at 33.0 µM); 88% (active) (at 100.0 µM).
As for `CCCCCCC(CCl)c1sc(-c2csc(CCNC(=O)OC(C)(C)C)n2)nc1C(=O)OC` (stereo not given), the growth inhibition was -2% (at 1.2 µM); 0% (at 3.7 µM); 1% (at 11.0 µM); 14% (at 33.0 µM); 97% (active) (at 100.0 µM).
